In the library only some 2% were active in any assay of this set; here they are far more common.
GRP78 ERSR act: induces the endoplasmic reticulum stress response in human glioma cells; AID 602332; Potency, µM, inactives show at the highest dose activation, most hits filed as activators; U87-MG GRP78 promoter luciferase reporter, 16 h; 420,000 tested, 0.02% active; note: series mostly up to about 76 µM; % of control where 0% means no effect; nearly all actives have a fitted effect of over 35% in size
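Stably transfected U87-MG human glioma cells carrying a GRP78-based luminescent sensor were seeded at 1000 cells/well, pin-dosed with compounds and incubated 16 h. Luciferase reagent was then added, and end-point luminescence was read after 10 min at room temperature.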
aSyn yeast inh: rescues yeast growth from alpha-synuclein toxicity; Yeast expressing alpha-synuclein, growth rescue, BacTiter-Glo, 24 h; Potency, µM (titrated, usually from 46.1 µM), for the others: at the top dose growth rescue (activation), most hits filed as activators; 370,000 tested, 0.14% active; AID 652106; note: % of control where 0% means no effect; nearly all actives have a fitted effect of over 65% in size
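Galactose-induced alpha-syn yeast (OD600=0.02, raffinose-pregrown) + pinned cpd, 24 hr, 30 deg C; growth by BacTiter-Glo luminescence. Growth restoration scores as activation.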
Abeta yeast res: compounds reversing amyloid beta toxicity in yeast | AID 1347071 | yeast expressing A-beta42, growth rescue, OD600, 48 h; response scale: 0% DMSO, 100% iron-clioquinol control | 410,000 tested, 0.063% active | Potency, µM (top dose mostly 46.1 µM), actives largely listed as activators; note: nearly all actives have a fitted effect of over 55% in size
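Yeast growth medium received pinned compounds, then yeast cells expressing toxic A-beta were added; plates incubated at 30 C for 48 hr. Growth read as absorbance at 600 nm, normalized to DMSO and equimolar FeCl3 plus clioquinol controls.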
TDP-43 yeast inh: rescues yeast growth from TDP-43 toxicity; TDP-43 expressing yeast growth rescue, BacTiter-Glo, 24 h; Potency, µM (top dose mostly 46.1 µM), without a hit: at the highest dose growth rescue (activation), usual class: activators; 410,000 tested, 1.8% active; AID 652104; note: % of control where 0% means no effect; nearly all actives have a fitted effect of over 50% in size
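Yeast cells expressing TDP-43 under galactose induction are exposed to compounds for 24 hr at 30 deg C. BacTiter-Glo luminescence measures growth, so protective compounds score as activators.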
FUS suppressor: FUS proteinopathy suppression in yeast | S. cerevisiae FUS-expressing, growth rescue, OD600, 24 h | Potency, µM (highest dose often 76.6 µM), usual class: activators | 390,000 tested, 0.24% active | AID 1347120;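 note: plate controls were DMSO vehicle for no effect and reference control for full effect; nearly all actives have a fitted effect of over 55% in size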
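Galactose (2%) drives FUS expression in yeast precultured in raffinose; seeding density OD 0.005. Test compounds incubated 24hr at 30C and 99% humidity before absorbance at 600 nm was measured.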
MBNL1 CUG block: inhibitors of human MBNL1 binding to CUG repeat RNA | Q9NR56 | TR-FRET MBNL1-His/biotin-(CUG)12 binding, 665/545 ratio | Potency, µM (series often up to 57.5 µM), for the others: at the top dose activity change, negative = inhibition, usual class: inhibitors | 280,000 tested, 0.036% active | AID 2675; active = well fitted inhibition curve with a large enough effect in the signal ratio, with a control signal flat, not every such curve was filed as active; inconclusive = small, poorly fitted or top-dose-only effect, or effect the other way, or a change in a side signal; inactive = no such curve, though single readings can be large or run the other way; the % refers to the signal ratio; note: % is set by controls: 0 for no effect and ±100 for the full control effect
Target sequence (Q9NR56 whole entry, looked up): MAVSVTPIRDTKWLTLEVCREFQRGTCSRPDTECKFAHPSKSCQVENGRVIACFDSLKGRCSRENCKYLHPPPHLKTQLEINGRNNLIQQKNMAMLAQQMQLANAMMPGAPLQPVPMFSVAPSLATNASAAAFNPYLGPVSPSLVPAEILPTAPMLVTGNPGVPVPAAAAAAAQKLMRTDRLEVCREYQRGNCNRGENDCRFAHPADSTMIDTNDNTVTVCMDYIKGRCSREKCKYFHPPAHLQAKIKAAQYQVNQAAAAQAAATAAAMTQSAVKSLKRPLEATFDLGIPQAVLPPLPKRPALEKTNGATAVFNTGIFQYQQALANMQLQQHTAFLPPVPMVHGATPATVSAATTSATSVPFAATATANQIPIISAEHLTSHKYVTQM
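TR-FRET between His-tagged MBNL1 and biotin-(CUG)12 RNA, detected with Tb anti-His antibody (0.055 ng/ul) and streptavidin-XL665 (5 nM), 60 min at room temperature. Compounds titrated 92 nM to 58 uM; 665/545 nm ratio normalized to buffer and complex controls.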
Numbers without * were called inactive; i = inactive; ? = inconclusive; · = not tested or not shown; [ ] = another dose, or the depositor's remark. Unless noted, calls come from the whole dose curve; as a rule, active = well fitted curve in the direction sought with a large enough effect; inconclusive = small, poorly fitted or top-dose-only effect, or another doubt; inactive = no such curve, though single readings can be large; an effect the other way counts as inactive or inconclusive. Potency is the fitted concentration of half-maximal effect.

SMILES | GRP78 ERSR act | aSyn yeast inh | Abeta yeast res | TDP-43 yeast inh | FUS suppressor | MBNL1 CUG block
CC1(Cc2ccccc2F)C(=O)Nc2c(Cl)ccc(Cl)c21 (configuration not stated) | -3% | 11µM* | i | 2% | i | ·
CCOC(=O)C1=C(C)Nc2nc(=S)[nH]n2C1c1ccc(Cl)cc1 (configuration not stated) | -7% | ? | i | 22µM* | i | -13%
C#CCOCCOCCOCCNc1nc(N2CCN(C(=O)CCCCCCCCCCNC(=O)[C@H](CCCCN)n3cc(C[C@@H](C)CC)nn3)CC2)nc(N2CCN(C(=O)CCCCCCCCCCNC(=O)[C@H](CCCCN)n3cc(C[C@@H](C)CC)nn3)CC2)n1 | -12% | -75% | i | -90% | ? | ·
CCCCC1=CC2=C(c3ccco3)C(=O)C(C)(OC(=O)c3ccc(OC)cc3)C(=O)C2=CN1CC1CC1 (configuration not stated) | -2% | -6% | i | -19% | 20µM* | 43%
O=[N+]([O-])c1ccc(N2CCCC2)cc1N1CCCC1 | -5% | 2% | i | 16µM* | i | ?
CCOc1ccc(NC(=O)CC2CC(C)(C)OC2=O)cc1 (configuration not stated) | 2% | 8% | i | 3% | i | 11%
O=C(Nc1ccc(Nc2ccccc2)cc1)c1c(Cl)cccc1Cl | 0% | -23% | i | 11µM* | i | ·
CC(C)c1ccc(/C=C/C2=NNC(=O)CC2)cc1 | -4% | 0% | i | 11µM* | i | ·
Cc1ccc(-n2c(C)cc(C(=O)CSc3nnnn3C)c2C)cc1 | 4% | 0% | i | 32µM* | i | -2%
O=C1/C(=C/c2ccc(O)c(O)c2)Oc2ccccc21 | 9% | · | · | · | · | ·
C[C@@H]1COc2cc(Br)ccc2S(=O)(=O)N1Cc1cn(CCC2OCCO2)nn1 | · | · | · | · | i | ·
COc1ccc(CN2CSC(=S)N(Cc3ccc(OC)cc3)C2)cc1 | -3% | -5% | i | 32µM* | i | -9%
Cc1cc(C)n(-c2ccc(C(=O)N3CCc4c(cnc(C)c4CNC(=O)c4ccccc4F)C3)cc2)n1 | -5% | · | · | · | · | ·
Cc1cc(Nc2ccccc2)nc(-c2ccccc2O)n1 | 0% | -26% | i | 1% | i | -4%
Cc1nn2c3ccccc3nc2c2ccccc12 | -7% | 27% | i | 40µM* | i | -9%
Fc1cccc(C[n+]2csc3ccccc32)c1 | 2% | -18% | i | 3.5µM* | · | 2%
Cc1c(NS(=O)(=O)c2cccs2)cccc1-c1nc2cccnc2s1 | 5% | ? | · | 22µM* | i | 4%
Cc1c(C=O)c2ccccn2c1C(=O)c1ccc(F)cc1 | -3% | 16µM* | i | -25% | i | 17%
COCCCNC(=S)N1CCN(c2nc(-c3ccc(Cl)cc3)cs2)CC1 | -3% | -18% | ? | 13µM* | i | ·
CC(C)(C)c1ccc(/C=C(\C#N)C(=O)NC2CC2)cc1 | -1% | 27% | i | 35µM* | i | ·
COc1ccc(NC(=O)Nc2nc3c(s2)CCCC3)cc1 | 1% | 13µM* | i | 14µM* | · | -11%
Clc1ccc(C(c2ccccc2)c2c[nH]c3ccccc23)s1 (configuration not stated) | -11% | -36% | i | 20µM* | i | ·
Cn1cc(CNC2CCN(c3cccc(NC(=O)c4cccnc4)c3)CC2)cn1 | -1% | · | · | · | · | ·
Cc1cccc(/C(N)=N/OC(=O)c2ccc(Br)o2)c1 | 5% | -36% | i | 4.5µM* | · | 4%
O=C(c1cc(-c2ccccc2)on1)N1CCOc2ccc(CN3CCN(c4ccccn4)CC3)cc2C1 | -3% | · | · | · | · | ·
SMILES | GRP78 ERSR act | aSyn yeast inh | Abeta yeast res | TDP-43 yeast inh | FUS suppressor | MBNL1 CUG block
O=C(NC(=S)Nc1ccccc1C(=O)O)c1cncc(Br)c1 | -3% | -18% | i | -71% | i | -1%
CC(/C=N/NC(=O)c1cc(C2CC2)[nH]n1)=C\c1ccccc1 | 1% | 0% | i | 8% | i | 0%
CC(C)(O)c1[nH]c2cc(C(F)(F)F)ccc2c1C(C)(C)O | 0% | 13% | ? | 35µM* | i | -3%
Cc1cc2cc(C(c3nnnn3Cc3ccco3)N3CCc4ccccc4C3)c(=O)[nH]c2cc1C (configuration not stated) | 4% | 3% | i | -17% | 14µM* | ?
CCn1c(-c2cc(-c3ccc(C)cc3)nc3ccccc23)n[nH]c1=S | 8% | 4% | ? | -14%[0.397 µM] | i | 5%
Nn1c(SCC(=O)Nc2cccc3ccccc23)nnc1-c1n[nH]c2c1CCC2 | · | · | · | · | i | ·
CC(C)C[C@@H]1COc2cc(Br)ccc2S(=O)(=O)N1Cc1cn(CCC2OCCCO2)nn1 | · | · | · | · | i | ·
Cc1ccccc1C(=O)N1CCC(Oc2cccnc2)CC1 | · | · | · | · | i | ·
COc1cc(OC)cc(C(=O)N2CCN(c3ccccc3F)CC2)c1 | -6% | 4% | i | ? | i | 6%
CC1COC(=O)C(NNc2ccc(Cl)c(Cl)c2)=N1 (configuration not stated) | 1% | 13% | i | 3.5µM* | i | -5%
COc1ccc(OC)c(-c2cc(Cl)c3c(c2)CC(CNC(=O)c2cnn4cccnc24)O3)c1 (configuration not stated) | 1% | · | · | · | · | ·
Cc1ccc(C)c(NC(=O)N2CCCCCC2)c1 | 3% | -10% | i | 10% | i | -6%
CCN(CC)C(=O)CC[C@H]1CC[C@]2(CCCN(C(=O)C(C)(C)C)C2)O1 | · | · | · | · | i | ·
N#Cc1cccc(OC[C@@H](O)CN2CCC(C(O)(c3ccccc3)c3ccccc3)CC2)c1 | · | · | · | · | i | ·
O=C(Nc1ccc2c(c1)OCCO2)C(c1ccc(C(F)(F)F)cc1)n1c(=O)c(-c2cc3ccccc3[nH]2)nc2ccccc21 (configuration not stated) | · | 10µM* | ? | ? | i | ·
Cc1ccc(S(=O)(=O)NC(=S)NC2CCCCC2)cc1 | -3% | 10% | i | 16µM* | i | 0%
O/N=C(/C[n+]1ccsc1)c1ccc(I)cc1 | 0% | · | · | · | · | ·
COc1ccc([N+](=O)[O-])cc1NC(=O)C(C)OC(=O)/C=C/c1ccco1 (configuration not stated) | -5% | -10% | i | 25µM* | · | ?
CN(CC1COc2ccccc2O1)C(=O)CCNS(=O)(=O)c1ccc(F)c(Cl)c1 (configuration not stated) | -6% | 2% | ? | 22µM* | i | ·
COc1ccc(-c2nc3sc(CCNC(=O)c4ccc(Br)o4)c(C)n3n2)cc1 | -2% | · | i | 11µM* | ? | ·
c1ccc(OCCn2c(-c3ccco3)nc3ccccc32)cc1 | 5% | ? | i | ? | i | 12%
CN(CC(=O)Nc1ccc(F)cc1)C(=O)c1cccc(S(=O)(=O)N2CCN(c3ccccc3)CC2)c1 | -5% | 0% | i | -7% | ? | 1%
O=C(c1ccc(-c2ccc([N+](=O)[O-])cc2)o1)N1CCCCCCC1 | 9% | -80% | i | -90% | ? | ·
CN(C)S(=O)(=O)Oc1cccc(C(=O)Nc2ccccc2Cl)c1 | 1% | 2% | i | 14µM* | i | -10%
COC(=O)c1cc(Cl)cc2c(C)c(C3(O)CCCCC3)[nH]c12 | -2% | ? | i | 35µM* | i | 2%

High-throughput results (PubChem)
